The values that follow come from PubChem BioAssay (NCI).

About 83,000 compounds went through this panel and 20% of them were active in at least one assay; those are over-represented in the sample as a whole.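 Each cell line was grown in a 96-well plate and treated with one concentration of compound for 48 hours. Values below 10 were considered active.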 A number with no mark means an inactive call. Activity calls are given as the source filed them.

Some test systems named below: DU-145 prostate; K-562 leukemia; MALME-3M melanoma; MDA-MB-231 breast; RXF 393 renal; SF-268 CNS; SF-295 CNS; SF-539 CNS; UACC-257 melanoma; M14 melanoma.
Assay in all cases: NCI-60 one-dose screen, 48 h (100 = growth as untreated, 0 = no growth, -100 = all killed)
Conditions in all cases: 10 µM

In the case of `O=C1Nc2cc(-c3ccc(NC(=O)c4cccs4)cc3)ccc2/C1=C/c1ccc[nH]1`, the growth was 32.7% in the assay with DU-145 prostate; 80.8% with K-562 leukemia; 78.2% in the assay on MALME-3M melanoma; 61% with MDA-MB-231 breast; 73.9% in the assay on RXF 393 renal; 73.5% in the assay on SF-268 CNS. In addition, the growth in the assay with SF-295 CNS was 55.1%; in the assay on SF-539 CNS, 83.9%; in the assay on UACC-257 melanoma, 75.2%; in the assay on M14 melanoma it was 88.9%.

On to `CC(=O)Nc1ccc(-n2cnc3cc(-c4ccc(NS(C)(=O)=O)cc4)ccc32)cc1`, for which the growth was 58.2% in the assay with DU-145 prostate; 24% in the assay with K-562 leukemia; 75.6% in the assay on MALME-3M melanoma; 49.4% with MDA-MB-231 breast; 92.5% in the assay on RXF 393 renal; 47.3% in the assay with SF-268 CNS. Further, the growth was 51% in the assay with SF-295 CNS, 65.3% in the assay on SF-539 CNS, 64.4% in the assay with UACC-257 melanoma and 61.9% in the assay with M14 melanoma.

`CC(=O)OC[C@@]1(C)C2CC[C@]3(C)C(CC=C4C5CC(C)(C)CC[C@]5(C(=O)Nc5ccccc5)CC[C@]43C)[C@@]2(C)C[C@@H](OC(C)=O)[C@@H]1OC(C)=O` (stereo not given in full): the growth with DU-145 prostate was 44.9%; in the assay on K-562 leukemia it was 12.7%; in the assay on MALME-3M melanoma, 54.3%; in the assay on MDA-MB-231 breast, 60.6%; in the assay on RXF 393 renal it was 64.2%; with SF-268 CNS, 52.5%. The growth was 19.9% in the assay with SF-295 CNS, 41.6% in the assay with SF-539 CNS, 18.5% in the assay on UACC-257 melanoma and 50.9% in the assay with M14 melanoma.

As for `O=C(NC(=S)N1CCN(c2ncnc3c2cnn3-c2ccccc2)CC1)c1ccc(Cl)cc1`, the growth in the assay on DU-145 prostate is 81.1%; in the assay with K-562 leukemia it was 61.5%; with MALME-3M melanoma, 56.1%; with MDA-MB-231 breast, 57.1%; in the assay on RXF 393 renal it was 43.1%; with SF-268 CNS, 41.2%. Further, the growth with SF-295 CNS is 34.2%; in the assay on SF-539 CNS it was 11.2%; in the assay on UACC-257 melanoma it was 83.8%; in the assay on M14 melanoma it was 79.9%.

For `COC(=O)C(Cc1ccc(O)c(O)c1)NC(=O)C(CSC/C=C(\C)CCCC(C)CCCC(C)CCCC(C)C)NC(C)=O` (stereo not given), the growth is 75.5% in the assay on DU-145 prostate; 5.33% (active) in the assay with K-562 leukemia; 87.4% with MALME-3M melanoma; 38.1% in the assay with MDA-MB-231 breast; 48.3% in the assay with RXF 393 renal; 27.6% in the assay on SF-268 CNS. The growth is 1.8% (active) with SF-295 CNS, -34.7% (active) in the assay on SF-539 CNS, 56.4% in the assay with UACC-257 melanoma and 13.9% in the assay on M14 melanoma.

For the compound `C/C(=C\CC/C=C(\C)CC/C=C(\C)CC[C@@H](O)C(C)(C)O)CC/C=C(\C)CC[C@@H](O)C(C)(C)O`, the growth in the assay with DU-145 prostate is 63.7%; in the assay with K-562 leukemia, 10.4%; in the assay with MALME-3M melanoma it was 44.8%; in the assay on MDA-MB-231 breast it was 61.4%; with RXF 393 renal it was 16.5%; with SF-268 CNS, 57.5%. Also, the growth with SF-295 CNS is 9.52% (active); in the assay with SF-539 CNS it was 43%; with UACC-257 melanoma it was 21.1%; with M14 melanoma, 22.7%.

In the case of `Cc1nc(Nc2nc(C)c3ccc(OCCN4CCOCC4)cc3n2)[nH]c(=O)c1C`, the growth in the assay on DU-145 prostate was 14.9%; in the assay with K-562 leukemia it was 14.1%; in the assay on MALME-3M melanoma, -69.8% (active); in the assay with MDA-MB-231 breast, -67.1% (active); in the assay with RXF 393 renal, -78% (active); in the assay with SF-268 CNS it was 9.74% (active). The growth was -29.3% (active) in the assay on SF-295 CNS, -61.7% (active) in the assay with SF-539 CNS, -14.9% (active) with UACC-257 melanoma and 18% in the assay with M14 melanoma.

In the case of `Brc1ccc(/C=N/Nc2ncnc3sc4c(c23)CCN(Cc2ccccc2)C4)cc1`, the growth was 47.2% in the assay with DU-145 prostate; 20.9% with K-562 leukemia; 38.7% with MALME-3M melanoma; 22.1% with MDA-MB-231 breast; 66.7% in the assay with RXF 393 renal; 74.2% in the assay with SF-268 CNS. The growth with SF-295 CNS was 58.7%; with SF-539 CNS it was 71.4%; in the assay on UACC-257 melanoma it was 56.7%; with M14 melanoma it was -12.1% (active).

On to `O=C(c1ccc(Cl)cc1)C1[C@H](c2ccc(Br)cc2)[C@@H](c2ccccc2)NC12C(=O)Nc1ccccc12` (stereo not given in full), for which the growth was 12.4% in the assay with DU-145 prostate; -15.7% (active) in the assay with K-562 leukemia; -35.9% (active) with MALME-3M melanoma; -60.1% (active) with MDA-MB-231 breast; -59.8% (active) in the assay with RXF 393 renal; 12.1% with SF-268 CNS. Further, the growth in the assay on SF-295 CNS is -54.5% (active); in the assay with SF-539 CNS, -57.7% (active); with UACC-257 melanoma it was -2.88% (active); with M14 melanoma, 29.4%.

In the case of `O=C1NC(=NC2CCCCCC2)N/C1=C\c1ccc2ncoc2c1`, the growth is 31.1% with DU-145 prostate; 38.1% in the assay on K-562 leukemia; 66.4% in the assay on MALME-3M melanoma; 50.9% in the assay with MDA-MB-231 breast; -8.82% (active) in the assay on RXF 393 renal; 35% with SF-268 CNS. For the same compound, the growth in the assay on SF-295 CNS is 47.5%; in the assay on SF-539 CNS it was -2.22% (active); with UACC-257 melanoma it was 48.7%; in the assay with M14 melanoma, 64.4%.

As to `COc1ccc2nc(Nc3cccc(NC(=O)c4ccc(CN5CCN(C)CC5)c(C(F)(F)F)c4)c3)ccc2c1`, the growth is -32.8% (active) in the assay on DU-145 prostate; -70.8% (active) with K-562 leukemia; -91.8% (active) with MALME-3M melanoma; -82.7% (active) in the assay on MDA-MB-231 breast; -75.7% (active) in the assay with RXF 393 renal; -55.2% (active) in the assay with SF-268 CNS. In addition, the growth in the assay with SF-295 CNS is -97.7% (active); in the assay on SF-539 CNS, -99.8% (active); with UACC-257 melanoma, -83.9% (active); in the assay with M14 melanoma it was -50.1% (active).

For the compound `O=C(CN1CCN(c2ncnc3c2cnn3-c2ccccc2)CC1)Nc1nncs1`, the growth was -96.1% (active) in the assay with DU-145 prostate; 10.6% with K-562 leukemia; -67.3% (active) in the assay with MALME-3M melanoma; 29.7% in the assay on MDA-MB-231 breast; -71.3% (active) in the assay on RXF 393 renal; -34.4% (active) in the assay on SF-268 CNS. Further, the growth with SF-295 CNS is -31.4% (active); in the assay with SF-539 CNS it was -88.2% (active); in the assay with UACC-257 melanoma it was 54.3%; in the assay with M14 melanoma, 4.82% (active).
